In PMC11062922 (Nature Chemical Biology, 2023):
Read-outs that look alike come from different tables or passages of the source.

Tests used:
Set-up in all cases: species or system human, MV4-11 + K-562 + COLO205 + SK-N-BE2 + OVCAR-8
ADCK3 = conditions: read-out: apparent Kd, n = 1
ADRBK1 = conditions: read-out: apparent Kd; compound concentrations:100 nM and 1000 nM (sheet 'Samples'); n = 1
MAPK11 = conditions: read-out: apparent Kd; compound concentrations:100 nM and 1000 nM (sheet 'Samples'); n = 1
MAPKAPK2 = conditions: read-out: apparent Kd; compound concentrations:100 nM and 1000 nM (sheet 'Samples'); n = 1
PI4KA = conditions: read-out: apparent Kd; compound concentrations: 100 nM and 1000 nM (sheet 'Samples'), CATDS: 8.9803456150084393E-2; n = 1
PIK3CA = conditions: read-out: apparent Kd; compound concentrations: 100 nM and 1000 nM (sheet 'Samples'), CATDS: 0.36477997446567001; n = 1
PIK3CB = conditions: read-out: apparent Kd; compound concentrations: 100 nM and 1000 nM (sheet 'Samples'), CATDS: 0.118363122139114; n = 1
PIK3CD = conditions: read-out: apparent Kd; compound concentrations: 100 nM and 1000 nM (sheet 'Samples'), CATDS: 0.63403927390637105; n = 1
PIK3CG = conditions: read-out: apparent Kd; compound concentrations: 100 nM and 1000 nM (sheet 'Samples'), CATDS: 0.133003472389642; n = 1
PRKDC = conditions: read-out: apparent Kd; compound concentrations: 100 nM and 1000 nM (sheet 'Samples'), CATDS: 9.9642367307020793E-2; n = 1
SRRT = conditions: read-out: apparent Kd; compound concentrations: 100 nM and 1000 nM (sheet 'Samples'), CATDS: 7.4591136223679494E-2; n = 1
TOP2B = conditions: read-out: apparent Kd; compound concentrations: 100 nM and 1000 nM (sheet 'Samples'), CATDS: 7.4747311850649895E-2; n = 1
AKT1 = conditions: read-out: apparent Kd; compound concentrations: 100 nM and 1000 nM (sheet 'Samples'), CATDS: 0.104224113270125; n = 1
AKT2 = conditions: read-out: apparent Kd; compound concentrations: 100 nM and 1000 nM (sheet 'Samples'), CATDS: 0.10421017655023999; n = 1
CSNK1A1 = conditions: read-out: apparent Kd; compound concentrations: 100 nM and 1000 nM (sheet 'Samples'), CATDS: 0.102191451764392; n = 1
MAP2K1 = conditions: read-out: apparent Kd; compound concentrations: 100 nM and 1000 nM (sheet 'Samples'), CATDS: 0.110237039965707; n = 1
NQO1 = conditions: read-out: apparent Kd; compound concentrations: 100 nM and 1000 nM (sheet 'Samples'), CATDS: 0.123163223225838; n = 1
RIOK2 = conditions: read-out: apparent Kd; compound concentrations: 100 nM and 1000 nM (sheet 'Samples'), CATDS: 0.117096482211817; n = 1
ZAK = conditions: read-out: apparent Kd; compound concentrations: 100 nM and 1000 nM (sheet 'Samples'), CATDS: 0.14081253885296899; n = 1

Compound `CNC(=O)c1ccc(C)c(-n2c(C)cc(OCc3ccc(F)cc3F)c(Br)c2=O)c1` [PFE-PKIS_41] has a potency estimated from few doses (ADCK3; compound concentrations:100 nM and 1000 nM (sheet 'Samples')) of 1.26 µM, a potency estimated from few doses (ADRBK1) of 1.49 µM and a potency estimated from few doses (MAPK11) of 0.0347 µM. It also gave a potency estimated from few doses (MAPKAPK2) of 0.0233 µM.

`Nc1ncc(-c2ccc3nccc(-c4ccncc4)c3c2)cc1S(=O)(=O)N1CCOCC1` [GSK1627798A] gave a potency estimated from few doses (ADCK3; compound concentrations: 100 nM and 1000 nM (sheet 'Samples'), CATDS: 7.8381532556713998E-2) of 1.52 µM, a potency estimated from few doses (PI4KA) of 0.893 µM and a potency estimated from few doses (PIK3CA) of 0.0111 µM. It also gave a potency estimated from few doses (PIK3CB) of 0.366 µM, a potency estimated from few doses (PIK3CD) of 0.00367 µM and a potency estimated from few doses (PIK3CG) of 0.258 µM. The potency estimated from few doses (PRKDC) was 0.627 µM, the potency estimated from few doses (SRRT) was 1.9 µM and the potency estimated from few doses (TOP2B) was 1.88 µM.

Compound `COc1cccc(-n2cnc3c(N)ncnc32)c1` [SKF-97416] has a potency estimated from few doses (ADCK3; compound concentrations: 100 nM and 1000 nM (sheet 'Samples'), CATDS: 0.45631454504768898) of 0.155 µM, a potency estimated from few doses (AKT1) of 2.12 µM and a potency estimated from few doses (AKT2) of 2.12 µM. It also gave a potency estimated from few doses (CSNK1A1) of 2.24 µM, a potency estimated from few doses (MAP2K1) of 1.83 µM and a potency estimated from few doses (NQO1) of 1.4 µM. It also gave a potency estimated from few doses (RIOK2) of 1.58 µM and a potency estimated from few doses (ZAK) of 1.05 µM.
